# According to ChEMBL document CHEMBL1961873, “Compounds: GSK PKIS; Assays: Nanosyn kinase panel” (2012):
# Tests used:
# [1] = target: Sphingosine kinase 1 (Homo sapiens) (UniProt Q9NYA1); conditions: at 1 µM;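 also: mean SPHK1 inhibition value reported from the GSK PKIS kinase panel screen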
# [2] = target: T1, Sphingosine kinase 2 (Homo sapiens) (UniProt Q9NRA0); conditions: at 0.1 µM
# T1 sequence (whole entry): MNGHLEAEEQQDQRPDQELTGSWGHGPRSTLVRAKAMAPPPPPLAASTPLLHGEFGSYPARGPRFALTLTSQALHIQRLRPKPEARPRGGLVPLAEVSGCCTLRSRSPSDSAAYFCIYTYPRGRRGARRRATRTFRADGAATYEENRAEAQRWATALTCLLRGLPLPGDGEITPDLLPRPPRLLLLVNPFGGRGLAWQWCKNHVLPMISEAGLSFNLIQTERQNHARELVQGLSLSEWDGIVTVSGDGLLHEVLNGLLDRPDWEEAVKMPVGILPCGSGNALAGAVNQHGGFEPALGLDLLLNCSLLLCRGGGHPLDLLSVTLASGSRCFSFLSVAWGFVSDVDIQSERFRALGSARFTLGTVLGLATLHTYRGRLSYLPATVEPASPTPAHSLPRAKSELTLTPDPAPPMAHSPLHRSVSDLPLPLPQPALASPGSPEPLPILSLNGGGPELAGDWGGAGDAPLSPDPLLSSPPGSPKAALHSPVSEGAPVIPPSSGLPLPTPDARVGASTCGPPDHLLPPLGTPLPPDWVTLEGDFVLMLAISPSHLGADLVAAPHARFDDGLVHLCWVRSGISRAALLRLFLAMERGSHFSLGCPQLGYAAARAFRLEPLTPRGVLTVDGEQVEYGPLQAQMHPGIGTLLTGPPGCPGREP
# [3] = target: T1, Sphingosine kinase 2 (Homo sapiens); conditions: at 1 µM
# [4] = target: Casein kinase II subunit alpha (Homo sapiens) (UniProt P68400); conditions: at 0.1 µM
# [5] = target: Casein kinase II subunit alpha (Homo sapiens) (UniProt P68400); conditions: at 1 µM
# [6] = target: T2, Inhibitor of nuclear factor kappa-B kinase subunit alpha (Homo sapiens) (UniProt O15111); conditions: at 0.1 µM
# T2 sequence (whole entry): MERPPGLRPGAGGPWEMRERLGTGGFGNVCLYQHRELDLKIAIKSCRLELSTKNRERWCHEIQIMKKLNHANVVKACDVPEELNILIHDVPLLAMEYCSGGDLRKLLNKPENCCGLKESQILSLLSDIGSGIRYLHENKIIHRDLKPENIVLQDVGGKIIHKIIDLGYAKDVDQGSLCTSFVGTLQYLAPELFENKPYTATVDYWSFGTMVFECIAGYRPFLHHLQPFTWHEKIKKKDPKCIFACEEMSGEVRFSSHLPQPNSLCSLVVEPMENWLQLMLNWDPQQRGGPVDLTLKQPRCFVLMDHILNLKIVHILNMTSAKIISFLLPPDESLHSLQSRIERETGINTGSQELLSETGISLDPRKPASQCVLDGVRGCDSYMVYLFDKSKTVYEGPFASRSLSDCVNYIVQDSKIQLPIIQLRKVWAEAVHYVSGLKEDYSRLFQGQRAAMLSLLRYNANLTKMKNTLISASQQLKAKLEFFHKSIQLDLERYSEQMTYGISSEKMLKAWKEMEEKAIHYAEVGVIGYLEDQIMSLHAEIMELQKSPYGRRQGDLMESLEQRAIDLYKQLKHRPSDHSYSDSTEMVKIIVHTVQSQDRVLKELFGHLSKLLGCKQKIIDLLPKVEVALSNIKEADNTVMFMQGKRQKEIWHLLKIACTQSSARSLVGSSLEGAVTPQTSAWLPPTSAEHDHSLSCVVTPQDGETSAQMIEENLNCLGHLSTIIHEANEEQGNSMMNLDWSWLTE
# [7] = target: T2, Inhibitor of nuclear factor kappa-B kinase subunit alpha (Homo sapiens); conditions: at 1 µM
# [8] = target: T3, Inhibitor of nuclear factor kappa-B kinase subunit beta (Homo sapiens) (UniProt O14920); conditions: at 0.1 µM
# T3 sequence (whole entry): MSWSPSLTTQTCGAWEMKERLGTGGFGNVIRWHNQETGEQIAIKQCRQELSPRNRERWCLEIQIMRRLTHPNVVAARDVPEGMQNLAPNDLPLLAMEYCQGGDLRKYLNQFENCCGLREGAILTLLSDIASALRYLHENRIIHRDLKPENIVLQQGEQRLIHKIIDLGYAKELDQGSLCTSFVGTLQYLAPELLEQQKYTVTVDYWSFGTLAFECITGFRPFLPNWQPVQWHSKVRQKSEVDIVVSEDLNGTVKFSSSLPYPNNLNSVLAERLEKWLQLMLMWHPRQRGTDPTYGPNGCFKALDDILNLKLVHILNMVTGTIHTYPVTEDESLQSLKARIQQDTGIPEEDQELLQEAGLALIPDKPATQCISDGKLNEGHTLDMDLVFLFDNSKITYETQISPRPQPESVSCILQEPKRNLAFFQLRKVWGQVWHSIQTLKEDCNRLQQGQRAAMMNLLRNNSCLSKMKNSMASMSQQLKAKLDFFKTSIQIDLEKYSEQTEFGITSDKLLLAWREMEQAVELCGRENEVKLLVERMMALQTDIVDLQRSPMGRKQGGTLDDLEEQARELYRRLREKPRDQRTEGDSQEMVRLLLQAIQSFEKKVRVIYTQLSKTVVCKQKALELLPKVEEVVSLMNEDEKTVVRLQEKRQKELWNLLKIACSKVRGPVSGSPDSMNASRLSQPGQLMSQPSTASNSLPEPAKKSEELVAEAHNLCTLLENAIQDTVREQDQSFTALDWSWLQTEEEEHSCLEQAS
# [9] = target: T3, Inhibitor of nuclear factor kappa-B kinase subunit beta (Homo sapiens); conditions: at 1 µM
# [10] = target: T4, Inhibitor of nuclear factor kappa-B kinase subunit epsilon (Homo sapiens) (UniProt Q14164); conditions: at 0.1 µM
# T4 sequence (whole entry): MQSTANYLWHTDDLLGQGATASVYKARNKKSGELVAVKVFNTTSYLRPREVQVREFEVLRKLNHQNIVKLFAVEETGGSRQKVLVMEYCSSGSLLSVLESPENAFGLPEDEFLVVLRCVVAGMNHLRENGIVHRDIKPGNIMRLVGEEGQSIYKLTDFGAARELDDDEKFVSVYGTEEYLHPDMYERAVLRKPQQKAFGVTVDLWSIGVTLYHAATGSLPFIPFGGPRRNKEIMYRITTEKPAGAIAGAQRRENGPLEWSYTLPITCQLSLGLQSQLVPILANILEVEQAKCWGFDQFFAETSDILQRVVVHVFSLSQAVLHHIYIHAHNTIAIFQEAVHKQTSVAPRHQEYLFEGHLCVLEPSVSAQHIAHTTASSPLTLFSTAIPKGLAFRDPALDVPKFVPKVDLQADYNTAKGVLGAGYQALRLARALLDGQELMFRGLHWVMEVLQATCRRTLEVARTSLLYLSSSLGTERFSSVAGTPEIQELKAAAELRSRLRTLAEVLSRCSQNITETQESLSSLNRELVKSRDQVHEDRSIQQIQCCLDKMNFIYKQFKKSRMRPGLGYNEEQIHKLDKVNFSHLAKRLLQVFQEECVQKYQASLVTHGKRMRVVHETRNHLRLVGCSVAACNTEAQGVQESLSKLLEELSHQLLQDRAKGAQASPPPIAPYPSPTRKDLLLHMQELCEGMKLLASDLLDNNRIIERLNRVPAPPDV
# [11] = target: T4, Inhibitor of nuclear factor kappa-B kinase subunit epsilon (Homo sapiens); conditions: at 1 µM
# [12] = target: T5, Serine/threonine-protein kinase Nek1 (Homo sapiens) (UniProt Q96PY6); conditions: at 0.1 µM
# T5 sequence (whole entry): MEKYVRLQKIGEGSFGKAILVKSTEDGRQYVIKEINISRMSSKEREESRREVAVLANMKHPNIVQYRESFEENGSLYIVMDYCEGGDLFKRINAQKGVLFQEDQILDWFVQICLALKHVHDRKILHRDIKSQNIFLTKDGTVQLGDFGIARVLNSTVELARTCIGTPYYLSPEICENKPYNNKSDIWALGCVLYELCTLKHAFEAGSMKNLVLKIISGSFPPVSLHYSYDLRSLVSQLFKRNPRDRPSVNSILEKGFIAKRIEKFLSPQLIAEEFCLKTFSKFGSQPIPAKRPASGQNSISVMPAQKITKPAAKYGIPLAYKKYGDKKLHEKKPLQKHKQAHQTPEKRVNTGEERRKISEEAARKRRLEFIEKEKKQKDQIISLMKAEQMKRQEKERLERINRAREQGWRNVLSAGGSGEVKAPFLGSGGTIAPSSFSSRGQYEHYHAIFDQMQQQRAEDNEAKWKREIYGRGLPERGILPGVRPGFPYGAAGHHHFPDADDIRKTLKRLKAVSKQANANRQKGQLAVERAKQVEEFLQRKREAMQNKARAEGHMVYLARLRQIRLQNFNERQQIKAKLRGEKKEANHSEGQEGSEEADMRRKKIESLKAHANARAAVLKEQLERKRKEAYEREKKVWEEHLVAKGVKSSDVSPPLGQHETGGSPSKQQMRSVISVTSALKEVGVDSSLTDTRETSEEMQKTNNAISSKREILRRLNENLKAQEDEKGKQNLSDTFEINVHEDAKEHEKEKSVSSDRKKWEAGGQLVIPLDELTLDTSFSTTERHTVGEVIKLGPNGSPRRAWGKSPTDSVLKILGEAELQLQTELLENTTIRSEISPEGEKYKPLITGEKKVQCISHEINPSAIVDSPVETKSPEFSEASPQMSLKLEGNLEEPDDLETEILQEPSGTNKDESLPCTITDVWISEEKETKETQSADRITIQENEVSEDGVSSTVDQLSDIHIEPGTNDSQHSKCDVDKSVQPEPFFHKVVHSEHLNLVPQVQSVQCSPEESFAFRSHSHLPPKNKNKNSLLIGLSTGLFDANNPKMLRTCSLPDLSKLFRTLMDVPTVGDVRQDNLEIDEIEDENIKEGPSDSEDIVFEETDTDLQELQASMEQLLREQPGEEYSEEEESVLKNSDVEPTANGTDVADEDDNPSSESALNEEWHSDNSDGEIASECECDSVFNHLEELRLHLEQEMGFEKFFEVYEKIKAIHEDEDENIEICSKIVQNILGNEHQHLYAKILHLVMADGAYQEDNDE
# [13] = target: T5, Serine/threonine-protein kinase Nek1 (Homo sapiens); conditions: at 1 µM
# [14] = target: T6, Serine/threonine-protein kinase Nek2 (Homo sapiens) (UniProt P51955); conditions: at 0.1 µM
# T6 sequence (whole entry): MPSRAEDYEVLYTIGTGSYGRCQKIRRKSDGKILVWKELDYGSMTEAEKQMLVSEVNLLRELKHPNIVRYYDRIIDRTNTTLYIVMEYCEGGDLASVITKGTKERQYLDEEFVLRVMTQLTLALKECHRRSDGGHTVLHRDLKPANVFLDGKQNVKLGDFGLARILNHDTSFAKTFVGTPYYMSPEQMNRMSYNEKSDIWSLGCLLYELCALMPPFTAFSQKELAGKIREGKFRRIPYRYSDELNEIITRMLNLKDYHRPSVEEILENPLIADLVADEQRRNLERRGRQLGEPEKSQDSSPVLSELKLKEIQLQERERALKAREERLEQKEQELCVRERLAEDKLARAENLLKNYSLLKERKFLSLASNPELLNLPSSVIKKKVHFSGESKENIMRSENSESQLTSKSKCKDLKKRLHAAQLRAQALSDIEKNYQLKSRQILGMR
# [15] = target: T6, Serine/threonine-protein kinase Nek2 (Homo sapiens); conditions: at 1 µM
# [16] = target: Serine/threonine-protein kinase Nek6 (Homo sapiens) (UniProt Q9HC98); conditions: at 0.1 µM
# [17] = target: Serine/threonine-protein kinase Nek6 (Homo sapiens) (UniProt Q9HC98); conditions: at 1 µM
# [18] = target: Serine/threonine-protein kinase Nek7 (Homo sapiens) (UniProt Q8TDX7); conditions: at 0.1 µM
# [19] = target: Serine/threonine-protein kinase Nek7 (Homo sapiens) (UniProt Q8TDX7); conditions: at 1 µM
# [20] = target: T7, Serine/threonine-protein kinase Nek9 (Homo sapiens) (UniProt Q8TD19); conditions: at 0.1 µM;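 also: reported value is the mean percent inhibition of NEK9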
# T7 sequence (whole entry): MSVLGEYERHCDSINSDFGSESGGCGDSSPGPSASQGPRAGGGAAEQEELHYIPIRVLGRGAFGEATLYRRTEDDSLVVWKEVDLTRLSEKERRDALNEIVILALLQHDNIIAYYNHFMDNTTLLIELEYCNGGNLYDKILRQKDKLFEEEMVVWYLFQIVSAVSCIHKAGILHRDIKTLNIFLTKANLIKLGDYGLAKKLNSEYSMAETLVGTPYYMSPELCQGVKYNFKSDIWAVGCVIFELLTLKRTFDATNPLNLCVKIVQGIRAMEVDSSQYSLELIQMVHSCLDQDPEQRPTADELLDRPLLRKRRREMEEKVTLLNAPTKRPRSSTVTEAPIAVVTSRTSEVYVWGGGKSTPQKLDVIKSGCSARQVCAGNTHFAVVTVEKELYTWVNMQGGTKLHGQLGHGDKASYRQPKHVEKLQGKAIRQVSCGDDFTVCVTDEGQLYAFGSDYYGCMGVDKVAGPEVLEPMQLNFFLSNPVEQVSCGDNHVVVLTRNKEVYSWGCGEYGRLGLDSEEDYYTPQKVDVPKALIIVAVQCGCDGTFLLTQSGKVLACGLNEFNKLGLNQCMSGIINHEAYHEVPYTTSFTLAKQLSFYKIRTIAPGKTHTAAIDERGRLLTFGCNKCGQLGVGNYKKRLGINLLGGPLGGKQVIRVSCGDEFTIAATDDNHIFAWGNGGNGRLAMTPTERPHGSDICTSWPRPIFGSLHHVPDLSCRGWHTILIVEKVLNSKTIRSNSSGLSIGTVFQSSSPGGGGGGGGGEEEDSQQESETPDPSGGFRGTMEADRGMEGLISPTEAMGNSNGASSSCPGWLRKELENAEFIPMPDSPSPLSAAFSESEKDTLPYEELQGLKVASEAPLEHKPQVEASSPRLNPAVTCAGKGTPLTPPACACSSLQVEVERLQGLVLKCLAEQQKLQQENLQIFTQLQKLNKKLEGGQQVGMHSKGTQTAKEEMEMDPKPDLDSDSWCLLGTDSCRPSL
# Chain of Serine/threonine-protein kinase Nek7 (Homo sapiens) (Q8TDX7 whole entry, looked up): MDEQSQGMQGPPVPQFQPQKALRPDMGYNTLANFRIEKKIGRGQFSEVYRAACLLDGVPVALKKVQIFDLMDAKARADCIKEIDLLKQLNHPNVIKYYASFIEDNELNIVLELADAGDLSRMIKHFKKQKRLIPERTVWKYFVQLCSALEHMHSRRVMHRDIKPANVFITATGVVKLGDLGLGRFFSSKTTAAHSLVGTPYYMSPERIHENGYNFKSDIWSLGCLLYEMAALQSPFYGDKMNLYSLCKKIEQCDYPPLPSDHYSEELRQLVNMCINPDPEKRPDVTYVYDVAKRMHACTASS
# Chain of Casein kinase II subunit alpha (Homo sapiens) (P68400 whole entry, looked up): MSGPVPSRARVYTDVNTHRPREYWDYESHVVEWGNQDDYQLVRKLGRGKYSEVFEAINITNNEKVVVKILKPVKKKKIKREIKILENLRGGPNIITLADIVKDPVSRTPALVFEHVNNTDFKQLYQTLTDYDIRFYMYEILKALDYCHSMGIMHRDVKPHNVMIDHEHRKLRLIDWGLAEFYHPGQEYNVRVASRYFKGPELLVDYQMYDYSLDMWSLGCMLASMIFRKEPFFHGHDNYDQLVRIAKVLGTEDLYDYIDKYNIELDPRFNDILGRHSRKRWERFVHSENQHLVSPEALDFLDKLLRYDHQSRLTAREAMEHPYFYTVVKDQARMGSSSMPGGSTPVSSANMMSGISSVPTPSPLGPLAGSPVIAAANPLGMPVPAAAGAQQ
# Chain of Serine/threonine-protein kinase Nek6 (Homo sapiens) (Q9HC98 whole entry): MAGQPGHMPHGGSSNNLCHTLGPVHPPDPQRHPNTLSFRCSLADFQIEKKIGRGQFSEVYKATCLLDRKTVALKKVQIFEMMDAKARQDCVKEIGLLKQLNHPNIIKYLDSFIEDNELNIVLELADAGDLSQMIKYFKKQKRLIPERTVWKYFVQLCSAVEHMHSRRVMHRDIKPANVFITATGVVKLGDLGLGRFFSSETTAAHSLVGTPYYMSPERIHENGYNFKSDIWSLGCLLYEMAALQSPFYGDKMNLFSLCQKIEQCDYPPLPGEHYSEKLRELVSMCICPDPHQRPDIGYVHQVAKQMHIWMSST
# Chain of Sphingosine kinase 1 (Homo sapiens) (Q9NYA1 whole entry): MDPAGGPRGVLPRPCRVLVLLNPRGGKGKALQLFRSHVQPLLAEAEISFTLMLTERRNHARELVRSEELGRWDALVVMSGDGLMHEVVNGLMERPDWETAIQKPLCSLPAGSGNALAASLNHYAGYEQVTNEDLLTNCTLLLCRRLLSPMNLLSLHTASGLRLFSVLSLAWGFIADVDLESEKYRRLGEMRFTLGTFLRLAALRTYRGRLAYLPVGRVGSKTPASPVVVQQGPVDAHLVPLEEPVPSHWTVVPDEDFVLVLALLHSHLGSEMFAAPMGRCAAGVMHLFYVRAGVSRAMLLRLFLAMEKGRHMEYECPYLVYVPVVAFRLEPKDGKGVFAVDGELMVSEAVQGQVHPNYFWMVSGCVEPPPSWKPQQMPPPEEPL
smiles,measurement,setting,value
FC(F)(F)c1cccc(Nc2nccc(-c3cnn4nc(-c5ccccc5)ccc34)n2)c1,inhibition,[1],-2.23%
same,inhibition,[2],-1.01%
same,inhibition,[3],-0.56%
same,inhibition,[4],7.97%
same,inhibition,[5],4.42%
same,inhibition,[6],1.94%
same,inhibition,[7],7.04%
same,inhibition,[8],3.55%
same,inhibition,[9],3.27%
same,inhibition,[10],3.76%
same,inhibition,[11],5.2%
same,inhibition,[12],2.32%
same,inhibition,[13],2.59%
same,inhibition,[14],1.73%
same,inhibition,[15],4.5%
same,inhibition,[16],-0.41%
same,inhibition,[17],-0.37%
same,inhibition,[18],2.4%
same,inhibition,[19],1.88%
same,inhibition,[20],8.12%
